Measured values: ChEMBL document CHEMBL3988442, “University of Dundee, Small-Polar-MMV Screening Library” (2021)
Screen size: about 48,000 compounds; about 13,000 (27%) showed an effect of 50% or more. Some of the results follow.

Test system: Wolbachia pipientis
Test: Anti-Wolbachia Cell-Based Screen
Assay type: functional
Set-up: scale not given: in the data most compounds retested in dose-response had high values
Conditions: 5 µM

| SMILES | Percent Effect [%] |
| --- | --- |
| CN1CCN(c2ccc(NC(=O)c3ccoc3)c(C(F)(F)F)c2)CC1 | 7.046 |
| O=C(N[C@H]1CC[C@H](O)CC1)c1ccc2nc(-c3ccc(F)cc3)cn2c1 | -4.798 |
| Cc1nc(NC2CCCC2)cc(C2CCN2C(=O)c2ccccc2)n1 (stereo unspecified) | 4.339 |
| Cc1noc(C(C)N2CCN(CCCN3CCCC3=O)CC2)n1 (stereo unspecified) | 8.407 |
| CSc1cc2c(cc1NC(=O)N(C)Cc1ccncc1)OCCO2 | -3.541 |
| CCN1CCN(C(=O)CCC2CCN(C(C)CSC)CC2)CC1 (stereo unspecified) | 2.757 |
| Cc1cn2c(n1)CCC(NC(=O)c1cnc(C)nc1C(C)C)C2 (stereo unspecified) | 1.666 |
| COCCOc1ccc(NCc2cccc3cn[nH]c23)cn1 | -20.32 |
| Cn1nc(C2CCCN(C(=O)CO)C2)cc1O (stereo unspecified) | -7.33 |
| O=C(CNC(=O)C1CC1)Nc1c(F)cccc1Oc1ccccc1 | -3.554 |
| COc1ccc(Cl)cc1C(=O)N1CCCC(n2nc(C)nc2C)C1 (stereo unspecified) | -10.83 |
| C(=C\c1ccc(CN2CCCC2)cn1)/c1ccccc1 | -4.188 |
| CC(C)c1noc(CCC(=O)N2CCCC(n3ccnc3)C2)n1 (stereo unspecified) | 13.44 |
| N#CCSCCCN1CCN(C(=O)c2ccc(Cl)cc2)CC1 | 23.02 |
| CCCc1ccc(C(=O)N2Cc3c(Cn4ccnc4)nn(C)c3C2)cc1.O=CO | -14.37 |
| CSCCC(C)(O)CNC(=O)Nc1ccccc1C (stereo unspecified) | 6.778 |
| COc1ccccc1CN1CC(O)CN(S(=O)(=O)C(C)C)CC1=O (stereo unspecified) | 100.2 |
| Brc1ccc(C2(NCc3noc(C4CC4)n3)CCC2)cc1 | 4.263 |
| CC(C)c1ccc(C(=O)N2CCOCC2CC(=O)c2ccco2)cn1 (stereo unspecified) | 178.1 |
| CN1CCC(N2CCC(CN(Cc3ccncc3)C3CCC3)CC2)CC1 | 7.68 |
| CCn1nnc2c1C(COCC(=O)N(C)C)CN(Cc1ccco1)C2.O=C(O)C(F)(F)F (stereo unspecified) | 115 |
| Cc1nc2ccccc2n1Cc1cc(C(=O)NC2CCOC2)no1 (stereo unspecified) | 107.5 |
| CCc1cc(C)c(C(=O)N2CCCC(c3nnn[nH]3)C2)o1 (stereo unspecified) | 6.83 |
| Cc1cc(N2CCCC(c3nccnc3N(C)C)C2)ncn1 (stereo unspecified) | 90.88 |
| Cn1ccnc1CN1C(=O)CO[C@H]2CN(Cc3ccccc3O)C[C@H]21 | -13.53 |
| O=C(C1CCOCC1)N1CCc2ncnc(-c3ccc(F)cc3)c2CC1 | -7.65 |
